High-throughput results from PubChem.
TEAD-YAP inh – TEAD-YAP interaction inhibition. HEK-TIYL cells, TEAD-Gal4/YAP UAS-luciferase luminescence. inhibition, % at 9.12 µM. 640,000 tested, 1.4% active. AID 1259422; in the data active means inhibition above about 32%;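 further: 0% = median of test compound wells and 100% = reference inhibitor wells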
MITF inh – human MITF inhibition, primary screen; O75030; AlphaScreen MITF homodimerization, bead proximity signal; inhibition, % at 2.6 µM; 650,000 tested, 0.91% active; AID 1259374; in the data active means inhibition above about 50%;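 further: 0% = vehicle wells with protein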
GPR151 ag – human GPR151 activation. PathHunter beta-arrestin GPR151 cells, luminescence. AID 1508602. activation, % at 11.2 µM. 650,000 tested, 1% active; in the data active means activation above about 4.9%;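 further: 0% = median of compound wells and 100% = cells with positive control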
Target sequence (Q8TDV0 whole entry, looked up): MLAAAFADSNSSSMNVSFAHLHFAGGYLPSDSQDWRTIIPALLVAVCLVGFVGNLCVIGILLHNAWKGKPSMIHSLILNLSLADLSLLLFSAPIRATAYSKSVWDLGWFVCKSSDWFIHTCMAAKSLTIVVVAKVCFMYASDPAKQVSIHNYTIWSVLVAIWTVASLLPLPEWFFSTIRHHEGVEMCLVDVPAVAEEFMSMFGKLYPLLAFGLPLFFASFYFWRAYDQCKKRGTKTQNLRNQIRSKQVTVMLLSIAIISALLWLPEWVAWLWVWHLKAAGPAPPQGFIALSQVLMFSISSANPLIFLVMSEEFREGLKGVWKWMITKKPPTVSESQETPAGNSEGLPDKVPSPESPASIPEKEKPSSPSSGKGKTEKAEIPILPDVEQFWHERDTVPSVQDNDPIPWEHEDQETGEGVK
FBW7 act – activators of human E3 ligase FBW7 | AlphaScreen FBW7–phospho-cyclin E peptide binding, activator screen | normalized activity (activation), % at 26.1 µM | Q969H0 | 650,000 tested, 0.13% active; in the data active means normalized activity above about 1.9%;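 further: purified mutant Fbw7 with reduced substrate affinity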
GPR151 confirm – human GPR151 activation, confirmation screen. activation, % at 11.2 µM. shares compounds with GPR151 ag. 6,700 tested, under 10 active. GPR151 PathHunter beta-arrestin cells, luminescence, 90 min; % of EA-reagent control over plate median;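 active means mean percent activation across replicates above the confirmation screen cutoff of 4.91%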
GPR119 counter – counter-screen for GPR151 activators: effect on human GPR119; activation, % at 11.2 µM; GPR119 PathHunter beta-arrestin cells, luminescence, 90 min; 0 = compound-well median, 100 = enzyme-acceptor control; shares compounds with GPR151 ag; AID 1508611; 6,700 tested, 0.3% active;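 active means mean percent activation in the counterscreen above 29.09%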;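 further: counterscreen on off-target GPR119 to flag nonselective hits from the GPR151 activator screen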
The depositor's hits bear a star; / = not tested or not shown. A selection: hits, their analogues and other compounds. The true share with any hit is near 3.4%.

SMILES	TEAD-YAP inh	MITF inh	GPR151 ag	FBW7 act	GPR151 confirm	GPR119 counter
CC(=O)N1CCC(Oc2ccc(C(=O)NCCc3ccccc3)cc2)CC1	-15.2	-16.1	3.3	0.2	/	/
CCOC(=O)CN1C(=O)C2(OCCCO2)c2cc(C)ccc21	6.3	5.4	5.7*	0.0	0.5	-0.8
CCOCCCNC(=S)N1CCC(NC(=O)c2ccco2)CC1	-3.4	5.8	5.9*	0.0	0.2	-1.6
COc1ccc(Br)cc1C(=O)Nc1cc(Cl)ccc1C(=O)O	-9.8	-16.0	8.4*	0.0	1.1	3.2
O=C(Nn1c(C2CC2)nc2cc(Cl)ccc2c1=O)c1ccncc1	-7.8	8.7	0.5	0.3	/	/
CCCNC(=O)c1csc(-c2c(C)nn(C)c2C)n1	-4.8	27.0	5.2*	0.0	0.1	10.1
Cc1cc(=O)oc2cc(OC(=O)c3ccco3)ccc12	-1.3	14.6	0.3	0.1	/	/
O=C(c1ccc(Cl)cc1)N1N=C(C(F)F)CC1(O)C(F)F (configuration not stated)	5.2	-2.0	-0.8	0.2	/	/
COc1cccc(OC)c1C(=O)Nc1nc2ccc3nc(C)sc3c2s1	-1.2	19.3	-1.6	0.0	/	/
COc1cc(CN2CCOCC2)cc(OC)c1	4.1	42.2	-0.8	-0.1	/	/
CSc1ccc(S(=O)(=O)Nc2ccc(S(=O)(=O)N3CCOCC3)cc2)cc1	-2.0	-0.4	5.8*	-0.1	0.1	3.6
Cc1cc(C)cc(N2C(=O)C3C4C=CC(C5CC45)C3C2=O)c1 (configuration not stated)	8.7	-8.3	-0.7	0.1	/	/
CCC(C)NC(=O)CN(c1cccc(C(F)(F)F)c1)S(=O)(=O)c1ccccc1 (configuration not stated)	6.1	-10.4	10.0*	0.0	0.1	3.2
O=C(NCCC1=CCCCC1)C1CC12CCN(C(=O)Cc1ccsc1)CC2 (configuration not stated)	-14.7	7.3	2.5	0.1	/	/
Cc1ccc(Cl)cc1NC(=O)CC(O)(C(F)(F)F)C(F)(F)F	6.2	-17.3	5.2*	0.0	0.3	5.7
O=C(CSc1cn(CCNC(=O)c2ccccc2)c2ccccc12)NCC1CCCO1 (configuration not stated)	-5.5	-18.2	-0.2	0.1	/	/
O=C(NCc1ccccc1F)c1cc2cc(Br)ccc2oc1=O	-0.7	-0.4	5.9*	-0.1	-0.2	7.1
COc1cccc(-c2n[nH]c(=S)n2Cc2ccco2)c1OC	-10.2	10.8	9.1*	1.0	0.7	5.5
O=C(Nc1ccc(Br)cc1C(=O)c1ccccc1)c1ccc(Nc2nc(-c3ccccc3)c3cc(Cl)ccc3n2)cc1	-10.5	13.9	2.5	0.0	/	/
Cn1cccc1CN1CCN(C(=O)c2cccc(F)c2)CC1	9.8	27.4	2.6	-0.1	/	/
N#Cc1c(NC(=O)c2nn3c(C(F)(F)F)cc(-c4cccs4)nc3c2Cl)sc2c1CCCC2	-1.3	-3.4	9.2*	0.1	0.6	20.3
COCCNCCCCOc1cc(C)ccc1C(C)(C)C	-4.0	39.4	-1.1	0.0	/	/
O=C(NCSC1=NCCS1)c1ccccc1	-10.2	1.1	8.2*	0.0	-0.1	4.9
Cc1nn(-c2cccc(Cl)c2)c2c1C(c1ccccc1Cl)C(C#N)=C(N)O2 (configuration not stated)	2.2	10.2	5.5*	-0.1	-0.1	2.5
COc1cc(NC(=O)NCc2cccs2)c2ncccc2c1	8.2	-1.3	5.6*	-0.7	-0.2	-3.8
SMILES	TEAD-YAP inh	MITF inh	GPR151 ag	FBW7 act	GPR151 confirm	GPR119 counter
Cc1nc2nc(NCc3ccccc3)nn2c(C)c1Cl	-6.3	1.6	-0.3	0.1	/	/
CC(=O)Oc1ccc2c(=O)c(-c3ccc4c(c3)OCCO4)c(C)oc2c1	-19.0	12.5	0.6	0.7	/	/
CC1(C)C(=O)NCCN1C(=O)Cn1nc2c3ccccc3nc(C3CC3)n2c1=O	-10.2	5.8	-0.5	0.7	/	/
CC(C)c1ccc(OCC(=O)NCCCS(=O)(=O)N2CCc3ccccc3C2)cc1	2.1	1.0	8.2*	0.1	0.6	-0.8
COc1cc(Br)cc2cc(C(=O)Nc3ccc(O)cc3)c(=O)oc12	-1.0	-17.2	7.6*	-0.1	-0.1	8.1
CCOC(=O)CNC(=O)OCc1ccccc1	3.7	-0.3	-0.7	-0.1	/	/
COc1ccc(N2C(=O)NC(=O)/C(=C/c3cc(Cl)c(O)c(OC)c3)C2=O)cc1	-2.5	4.0	0.6	-0.1	/	/
O=C(CNCCCN1CCOCC1)Nc1ccccc1	2.5	49.9	0.0	-0.3	/	/
OCCC1CCCCN1c1ccnc2c(-c3ccsc3)cnn12 (configuration not stated)	-53.9	-9.2	5.4*	-0.5	0.2	-0.5
CC(C)(C)OC(=O)N1CCN(c2nccc(-c3ccc(-c4ccc(Cl)cc4)s3)n2)CC1	/	/	5.3*	/	-0.4	6.7
COc1ccc(CNC(=O)CCc2c(C)nc3c(c(C)nn3C(C)(C)C)c2C)cc1	-16.6	6.7	7.2*	0.0	-0.7	-9.3
COc1cccc(NC(=O)c2ccc(NC(=O)C(C)(C)C)cc2)c1	-46.2	2.6	-2.1	0.0	/	/
CC(=O)c1c2c(n3cc4ccccc4cc13)C(=O)c1ccccc1C2=O	-2.7	11.5	-1.1	0.0	/	/
O=C1N[C@H](CO)C(=O)N2CCN(Cc3ccc(CN4CCCCC4)s3)C[C@H]12	15.5	8.0	-0.6	0.0	/	/
COc1ccnc(Cn2nc(C)c3cccn3c2=O)c1OC	8.8	10.1	6.1*	0.0	-0.2	-8.2
CCOc1ccccc1C(=O)Nc1ccc(S(=O)(=O)NC(C)CC)cc1 (configuration not stated)	6.0	6.0	13.4*	0.0	-0.3	1.0
CCOC(=O)C(NC(=O)/C(=C\c1ccc(Br)cc1)NC(=O)c1ccccc1)C(C)O (configuration not stated)	-1.8	-6.3	0.0	-0.1	/	/
COc1ccc(-n2nc3cc(C)c(NC(=O)c4cccs4)cc3n2)cc1	-51.8	-7.7	5.1*	0.4	0.3	10.5
CCOC(=O)C1CCCN(CCC(C)c2ccccc2)C1 (configuration not stated)	0.7	33.8	8.1*	-0.1	-0.1	-4.8
COCCn1c(=NC(=O)c2ccc(OC)cc2)sc2cc(OC)ccc21	-0.5	0.6	0.5	0.0	/	/
COCCN1C(=S)NC2CC1(C)Oc1ccccc12 (configuration not stated)	-6.7	-10.4	6.1*	0.0	-0.3	-9.8
COc1ccc(C(=O)N/C(=C/c2ccccc2)C(=O)NC(C)C(=O)O)cc1 (configuration not stated)	3.0	11.2	8.7*	0.0	0.8	10.7
